Experimental data: PubChem BioAssay (Tox21)
Inconclusive results are not listed. Unmarked numbers belong to inactive results. The call rests on the fitted dose curve.

Experiment: p53 small molecule agonists, cell-based qHTS assay with rat liver microsomes (AID 1963578)
Conditions: HCT-116 p53RE-bla, beta-lactamase ratio, 16 h; series mostly up to 66 µM; activation: at the top concentration
Description: U.S. Tox21 Program National Center for Advancing Translational Sciences [NCATS] Division of Preclinical Innovation [DPI] U.S. Environmental Protection Agency [EPA] National Institutes of Environmental Health Sciences [NIEHS] National Toxicology Program [NTP] U.S. Food and Drug Administration [FDA] Tox21 Assay Overview: p53, a tumor suppressor protein, is activated following cellular insult, including DNA damage and other cellular stresses. The activation of p53 regulates cell fate by inducing DNA repair, cell cycle arrest, apoptosis, or cellular senescence. The activation of p53, therefore, is a good indicator of DNA damage and other cellular stresses. […] The activation of the reporter gene under culture conditions can be detected by fluorescence intensity. This cell line was used to screen the Tox21 10K compound library in the condition of presence of rat liver microsomes and to identify agonists that activate the p53 signaling pathway after in vitro metabolic activation (Ooka et al., Archive of Toxicology 96:1975-1987, 2022).
Tox21 Assay Protocol Summary: The p53RE-bla cells were dispensed at 4,000cells/3ul/well in 1536-well black-clear bottom plates. After the assay plates were incubated at 37 C, 5% CO2 incubator for 5 hours, 23 nL of compounds dissolved in DMSO, positive controls or DMSO only was transferred to the assay plate. Following compound addition, 3 uL of rat liver microsomes (Molecular Toxicology, Boone, NC) at final concentration of 0.5 mg/mL and 1uL of Beta-Nicotinamide adenine dinucleotide 2-phosphate (NADPH) at final concentration of 0.5 mg/mL were transferred to the assay plate. The plates were incubated at 37 C for 16 hours. 1 uL of LiveBLAzer detection mixture was added to each well and the plates were incubated at room temperature in the dark for 2 h.
On the % scale 0 is the no-effect control and ±100 the full control effect.

Row | Compound | activation
1 | NCCCNCCSP(=O)(O)O | 0.418% [at 5.99 µM]
2 | C=CC(=O)OCCCl | -2.14%
3 | O=C1CCC(C2CCCCC2)CC1 | 1.86%
4 | COc1ccc(OC)c(NC(=O)CC(C)=O)c1 | 0.0499%
5 | CCCSS/C(CCO)=C(\C)N(C=O)Cc1cnc(C)nc1N | -0.467% [at 30.3 µM]
6 | COc1ccc(/C=C/S(=O)(=O)NC(=O)c2ccc(C)cc2Cl)cc1 | 0.911%
7 | O=C(O)C1(C(=O)O)CCC1.[NH2-].[NH2-].[Pt+2] | -0.791% [at 30.3 µM]
8 | CCCCCCCCCCCCCCCC[N+](C)(C)CCN(Cc1ccc(OC)cc1)c1ncccn1 | -2.91% [at 30.3 µM]
9 | CCOCCn1c(C2CCN(CCc3ccc(C(C)(C)C(=O)O)cc3)CC2)nc2ccccc21 | -0.452% [at 30.3 µM]
10 | CC(C)(C)C(=O)O | -1.79%
11 | NNc1nc(-c2ccc([N+](=O)[O-])cc2)cs1 | -2.92%
12 | N#CCc1ccccc1[N+](=O)[O-] | -0.817%
13 | CCCCCCCCOS(=O)(=O)O | 1.2%
14 | O=Cc1ccccc1[N+](=O)[O-] | 1.94%
15 | O=C1OCCN1/N=C/c1ccc([N+](=O)[O-])o1 | 0.0143% [at 30.3 µM]
16 | CC(C)=CCC[C@@](C)(O)[C@H]1CC=C(C)CC1 | -0.443% [at 30.3 µM]
17 | CCOC(=O)C(C)O (stereo not given) | 0.836%
18 | COc1cc2nc(N3CCN(C(=O)c4ccco4)CC3)nc(N)c2cc1OC | 0.86% [at 13.6 µM]
19 | Cc1ccc(C=O)s1 | -0.36%
20 | O=C(O)COCC(=O)O | -0.0189%

Row | Compound | activation
21 | Nc1ccc(S(=O)(=O)NCc2ccccc2)cc1 | -3.25% [at 30.3 µM]
22 | Cc1ccc(OC(=O)c2ccccc2O)cc1 | 0.442%
23 | CCCCCCC(O)CCCCCCCCCCC(=O)OC (stereo not given) | -5.1%
24 | CCCCCCCCCCCC(=O)NCCCN(C)C | -7.27%
25 | O=C1c2ccccc2C(=O)N1CCl | -1.87%
26 | N#C/C(=C1\SCC(c2ccccc2Cl)S1)n1ccnc1 (stereo not given) | 0.46% [at 30.3 µM]
27 | CCOC(=O)[C@H](C)O | -0.0917%
28 | Cc1ccc2c(c1[N+](=O)[O-])C(=O)c1ccccc1C2=O | 3.76% [at 30.3 µM]
29 | CCCCCCC1CCCC(=O)O1 (stereo not given) | 0.358%
30 | Nc1nc2c(ncn2CCC(CO)CO)c(=O)[nH]1 | -3.07% [at 30.3 µM]
31 | O=C(OCC(COC(=O)c1ccccc1)(COC(=O)c1ccccc1)COC(=O)c1ccccc1)c1ccccc1 | -3.07%
32 | Clc1ccc2c(c1)CCc1cccnc1C2=C1CCNCC1 | -5.44% [at 30.3 µM]
33 | O=C(O)CNC(=O)c1ccc([N+](=O)[O-])cc1 | 0.78%
34 | CCCCCCCCCC=O | -0.775%
35 | CCOC(=O)COc1ccc(C)cc1 | -2.06%
36 | Cc1cccc(C(C)(C)C)c1O | 0.0393%
37 | CN1CCN(C(c2ccccc2)c2ccccc2)CC1 | -0.417% [at 30.3 µM]
38 | CN(C)CCOCCN(C)CCO | -3.67%
39 | CCOC(=O)OCC/C(SC(=O)OCC)=C(\C)N(C=O)Cc1cnc(C)nc1N | -1.55% [at 30.3 µM]
40 | CNC(=O)c1cc(Oc2ccc(NC(=O)Nc3ccc(Cl)c(C(F)(F)F)c3)cc2)ccn1 | 0.598% [at 30.3 µM]
